According to PubChem BioAssay AID1159580 (chemical genetic matrix, 2015):
In all, about 5,500 compounds went through this assay and about 2,000 (36%) were called active. Another 18% or so got no clear call; they are omitted. Rule as the data show it: active = normalized growth mostly below about 0.91 (no sharp cut-off); inconclusive = no clear call, values can overlap the other calls; inactive = mostly above about 0.92. This is one part of the list.

Test: chemical genetic growth profiling, strain panel (AID 1159580);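 also: tested at 20 µM; growth read once vehicle control cultures reached saturation at 30 °C; 1 = growth at the plate median or of vehicle wells; lower values mean less growth of the strain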
Conditions: S. cerevisiae deletion strains, growth OD

Measured: normalized growth

O=[N+]([O-])O[C@@H]1CO[C@H]2[C@@H]1OC[C@@H]2O
inactive: locus YHR030C, strain SLT2, active compounds read low 0.983 | locus YHR079C, strain IRE1, active compounds read low 0.991 | locus YJL095W, strain BCK1, active compounds read low 1 | locus YJR066W, strain TOR1, active compounds read low 0.955 | locus YLR113W, strain HOG1, active compounds read low 0.999 | locus YNL183C, strain NPR1, active compounds read low 0.932 | locus YOR231W, strain MKK1, active compounds read low 0.981 | locus YPL256C, strain CLN2, active compounds read low 0.966
